FECH inh – human FECH heme synthesis enzyme inhibition; P22830; AID 1671448; purified FECH, Ni-mesoporphyrin absorbance 550 nm; 3.3% of 20,000 active; calls only at 10 µM (by protocol);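 active = enzyme reaction rate more than 3 SD below the solvent-only control wells on the same plate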;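 note: lower slope than DMSO wells means FECH inhibition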
Target sequence (P22830 whole entry, looked up): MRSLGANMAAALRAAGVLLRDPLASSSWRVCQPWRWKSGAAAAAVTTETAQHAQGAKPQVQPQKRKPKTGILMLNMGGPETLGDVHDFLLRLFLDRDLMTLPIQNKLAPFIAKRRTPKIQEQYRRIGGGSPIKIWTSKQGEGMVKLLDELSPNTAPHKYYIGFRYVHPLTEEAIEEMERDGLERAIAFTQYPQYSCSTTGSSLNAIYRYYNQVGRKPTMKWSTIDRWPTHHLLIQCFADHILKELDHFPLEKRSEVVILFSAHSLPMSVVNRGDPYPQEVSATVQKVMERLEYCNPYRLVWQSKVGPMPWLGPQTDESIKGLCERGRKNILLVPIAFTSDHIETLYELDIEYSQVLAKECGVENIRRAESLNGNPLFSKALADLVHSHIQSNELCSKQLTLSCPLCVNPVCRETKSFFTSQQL
An asterisk follows results filed as active; i = inactive; + = active, no number. The full list was thinned out, with hits kept by preference.

SMILES	FECH inh
O=c1n(Cc2ccc3c(c2)OCO3)nc(C2CCNCC2)n1-c1ccccc1	i
Cc1ccc(S(=O)(=O)N(Cc2ccccc2C)c2nc3nc(C)c(Cl)c(C)n3n2)cc1	i
CNCC(=O)N(Cc1ccccc1OC)C(C)C	i
Cc1ccc2[nH]c3c(=O)n(CC(=O)Nc4ccc(S(N)(=O)=O)cc4)ncc3c2c1	i
Cc1nc(CN2CCN(C(=O)CSc3nnc(C)s3)CC2)no1	i
Cc1ccc(NC(=O)CN2CCN(Cc3ccccc3)S2(=O)=O)c(C)c1	i
O=C(CCc1cn2ccccc2n1)NCCc1nc2c(s1)CCC2	i
Cc1cc(C)n2nc(CN(c3ccccc3)S(C)(=O)=O)nc2n1	i
Cc1cccc(NC(=O)Nc2c(C)nc3nc[nH]n3c2=O)c1	i
CCOC(=O)CCc1c(C)nc2nc(CNc3ccccc3OC)[nH]n2c1=O	i
O=C(CCN1CCCCO1)N(Cc1ccccc1)Cc1nccs1	i
CC(=O)Nc1ccc(C)cc1S(=O)(=O)NCCn1c(-c2ccc(F)cc2)nc2cccnc21	i
Cc1ccc(NC(=O)CN2C(=O)CN(C)C(=O)c3ccccc32)cc1C	i
COCCNC(=O)c1[nH]cnc1C(=O)NC1CCCCC1	i
Cc1cc(C)n(CCC(=O)N(C)Cc2noc(CC(C)C)n2)c(=O)n1	i
COc1ccccc1-n1cc(C(=O)NCCc2cnc[nH]2)cn1	i
NCc1cccc(/C=C/c2ccccc2)c1	i
Cc1cc(C(C(=O)O)N2CCN(CC(=O)NC(C)C)CC2)ccc1F (configuration not stated)	i
Cc1ccc2nc(CCNC(=O)[C@@]34CC[C@@](C)(OC3=O)C4(C)C)[nH]c2c1	i
c1cncc(-c2nc(CCNCc3nc(-c4ccco4)no3)cs2)c1	+
COc1cccc(NCc2cc(=O)n3[nH]c(NCc4ccccc4)nc3n2)c1	i
Cc1ccc(CNC(=O)c2nc[nH]c2C(=O)NCc2ccccc2)o1	i
Cc1ccc(-c2cc(N3CCN(S(=O)(=O)c4ccc(Br)cc4)CC3)ncn2)cc1	+
O=C(NC1CCCCNC1=O)c1nc[nH]c1C(=O)NCc1ccccn1 (configuration not stated)	i
CCOc1ccc(NC(=O)CN2CCCN(Cc3ccc(OC)cc3)S2(=O)=O)cc1	i
SMILES	FECH inh
CC(C)c1ccc2c(c1)-c1ccccc1S(=O)(=O)N2CC(=O)NCc1cccnc1	+
COc1ccc(CNC(=O)CSc2cc(N3CCCCC3)ncn2)cc1	i
CC(C)N(CCC(N)=O)S(=O)(=O)NCc1ccccc1	i
CCc1c(C)nc2ncnn2c1Sc1ccc(NC(C)=O)cc1	i
CCOc1ccc(CN2CCC(N)(C(=O)O)C2)cn1 (configuration not stated)	i
CC(C)CCC(c1ccccc1)N(C)C(=O)C1(C(N)=O)CC1 (configuration not stated)	i
Nc1ccc(S(=O)(=O)N2CCOCC2)cc1S(N)(=O)=O	+
Cc1cc2c(cc1S(=O)(=O)N1CCCC1C(=O)N1CCc3ccccc31)OCC(=O)N2 (configuration not stated)	+
COCC(C)NC(=O)CN1c2ccc(F)cc2-c2ccccc2S1(=O)=O (configuration not stated)	i
COc1cc(OC)cc(C(=O)Nc2cc(C)nn2-c2ncnc3c2cnn3-c2cccc(Cl)c2)c1	i
Cc1ccc2[nH]cc(-c3cc(O)cc(C(=O)O)c3)c2c1	i
COc1cccc(CN(C)Cc2noc(C3CCC3)n2)c1O	i
Cc1cc(N(C)C)nc(Nc2ccc(NC(=O)c3c(F)cccc3Cl)cc2)n1	i
O=C(NCCCN1CCCC1)c1ccc(CN2C(=O)CCn3nc(-c4ccccc4)cc32)cc1	i
CN1CC(=O)N(CC(=O)Nc2ccc(F)c(Cl)c2)c2ccccc2C1=O	+
CN(CCO)c1nc(Nc2ccc(Cl)cc2)c2cnn(-c3ccccc3)c2n1	+
CC(c1cccc(-c2ccc3[nH]c(=O)[nH]c(=O)c3c2)c1)N1CCCC1 (configuration not stated)	i
COc1ccc(Nc2cc(C)nc(Nc3ccc(NC(=O)c4c(F)cccc4Cl)cc3)n2)cc1	i
COc1cccc(CNC(=O)c2cc(-c3ccc(OC)c(S(N)(=O)=O)c3)n[nH]2)c1	i
COc1cc(OC)c(NC(=O)CN2CCCN(Cc3cc(C)ccc3C)S2(=O)=O)cc1Cl	+
CCCNCc1cc(=O)n2[nH]c(NCc3ccccc3)nc2n1	i
CSc1cccc(NC(=O)CN2C(=O)CN(C)C(=O)c3ccccc32)c1	i
Cc1cccc2oc(CNC(=O)C(c3cccc(F)c3)N(C)C)nc12 (configuration not stated)	i
CCC(=O)Nc1ccc(S(=O)(=O)NCCn2c(-c3ccc(C)cc3)nc3cccnc32)cc1	+
CN(C)CCNC(=O)c1nc[nH]c1C(=O)NCc1ccccn1	i
O=c1cc(CN2CCc3ccccc3C2)nc2nc(NCc3ccccc3)[nH]n12	i
Cc1cccc(N(Cc2nc3nc(C)cc(C)n3n2)C(=O)COc2ccccc2)c1	+
COc1cccc(-c2cc(=O)[nH]c(SCc3nc(-c4ccccc4)oc3C)n2)c1	i
CSc1nc(Nc2cc(Cl)cc(Cl)c2)c(C#N)c(-c2ccccc2)n1	i

High-throughput results: PubChem, Corson Lab, School of Medicine, Indiana University
